We go through 46 molecules from PubChem BioAssay.

Structures are written as SMILES. Values without a mark were called inactive. How the calls were made is not given here.

This experiment concerns the target Pantothenate synthetase (Mycobacterium tuberculosis (strain ATCC 25618 / H37Rv)) (UniProt P9WIL5). In words: Recombinant Mtb pantothenate synthetase (PanC) inhibitors, coupled enzyme, confirmatory (AID 375).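 Further: 0% = full reaction with vehicle and 100% = no enzyme background.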 As to conditions: coupled enzyme assay; at 10 µM, hits give high values.

Pantothenate synthetase (Mycobacterium tuberculosis (strain ATCC 25618 / H37Rv)), sequence (P9WIL5 whole entry, looked up): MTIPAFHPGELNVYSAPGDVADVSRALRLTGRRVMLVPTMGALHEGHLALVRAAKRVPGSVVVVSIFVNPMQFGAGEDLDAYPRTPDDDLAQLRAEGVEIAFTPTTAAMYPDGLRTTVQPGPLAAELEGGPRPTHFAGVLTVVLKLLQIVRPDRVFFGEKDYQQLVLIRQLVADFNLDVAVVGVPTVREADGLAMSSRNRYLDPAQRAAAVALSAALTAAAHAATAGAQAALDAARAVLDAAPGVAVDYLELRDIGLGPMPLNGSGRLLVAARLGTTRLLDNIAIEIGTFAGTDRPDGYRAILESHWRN

Take `COC(=O)[C@H](C)NC(=O)Nc1cc(OC)ccc1OC`: the inhibition – broadly, the percentage by which the read-out fell short of the control – was 0%.
Turning to `O=S(=O)(c1ccccc1)N(Cc1nc(-c2ccccc2)no1)C1CCCCC1`, the inhibition is 0%.
For `Cc1ccc2nc(SC(C)C(=O)N3CCCC3)[nH]c2c1` (stereo unspecified) the value was 2%; for `O=C(Nc1ccc(N2CCOCC2)cc1)C1CC1`, 0%; for `O=C(Nc1ccc2c(c1)OCCO2)NC1CCCCC1`, 0%.
Next, `Cc1cccc(N2CCN(C(=O)Cn3nc(Cc4ccncc4)c4ccccc4c3=O)CC2)c1C`: 4%; `CN(C)c1cccc(C(=O)OCC(=O)NCc2ccco2)c1`: 0%.
Regarding `CCOCCn1c(CN2CCN(CC)CC2)nc2c1c(=O)n(C)c(=O)n2C`, the inhibition was 0%.
For `CCCCNC(=O)C(C#N)c1nc2ccccc2nc1N1CCCC1` (stereo unspecified) the value was 0%; for `CCCCOc1ccc(C(=O)Nc2ccc(N3CCN(C(C)=O)CC3)cc2)cc1`, 0%.
Next, `COC(=O)c1nc(N)sc1-c1ccccc1`: 0%.
Next, `Cc1cc(=O)oc2c(CN3CCN(C)CC3)c(O)c(Cl)cc12`: 7%.
As for `O=C(Cn1cnc2c(nnn2-c2ccc(F)cc2)c1=O)N1CCCc2ccccc21`, the inhibition is 0%.
Regarding `CCOC(=O)Cc1nnc2c(Nc3ccccc3F)nc3nonc3n12`, the inhibition is 7%.
For `Cc1cc(C(=O)NCc2cccnc2)n(-c2ccccc2)n1` the value was 0%.
Next, `CC(C)CNS(=O)(=O)c1ccc(CCC(=O)NCc2ccco2)cc1`: 2%.
For `Cc1cc(=O)[nH]c(SCc2nc3ncccn3c2Br)n1` the value was 11%.
Take `O=C(NCc1cccnc1)c1ccc(=O)oc1`: the inhibition was 3%.
For `Cc1c(NC(=O)c2coc(=O)c(Br)c2)c(=O)n(-c2ccccc2)n1C` the value was 7%; for `O=c1[nH]c2ccc(S(=O)(=O)N3CCN(C4CCCCC4)CC3)cc2[nH]c1=O`, 1%.
On to `COc1ccc(CNC(=O)c2nnn(Cc3ccc(OC)cc3)c2N)cc1`, for which the inhibition was 0%.
For `CC(C)(C)NS(=O)(=O)c1ccc(CCC(=O)O)cc1` the value was 0%.
For `COc1ccc(CCNS(=O)(=O)c2ccc(C(=O)NCc3ccco3)cc2)cc1OC` the value was 0%; for `CCOc1ccc(OCc2cccc(C(=O)N3CCOCC3)c2)cc1`, 2%.
Next, `CCN(CC(=O)Nc1ccc2c(c1)OCCO2)Cc1cc(=O)oc2cc(C)c(C)cc12`: 0%; `COc1cccc(/C(O)=C2/C(=O)C(=O)N(CCN3CCOCC3)C2c2cccnc2)c1` (stereo unspecified): 1%.
Take `COc1ccc(OC)c(S(=O)(=O)N2CCC(C(=O)NCC3CCCO3)CC2)c1` (stereo unspecified): the inhibition was 7%.
Next, `CN(Cc1nc(-c2ccncc2)no1)S(=O)(=O)c1ccc(Br)cc1`: 2%; `CCOC(=O)c1ccc(NS(=O)(=O)c2cccc3nsnc23)cc1`: 8%; `CCOC(=O)c1cc(-c2ccc(N)cc2)sc1N`: 0%.
As for `C=C(C)Cn1c(CCNC(=O)CC)nc2ccccc21`, the inhibition is 0%.
Next, `CC1(C)Cc2c(sc3c2C2=NCCN2C=N3)CO1`: 0%; `Cc1cnn(C(=S)NCc2ccco2)c1`: 0%; `Cc1ccc(-n2ncc3c(=O)n(CC(=O)NCc4ccco4)cnc32)cc1`: 0%.
For `CC(=O)OCC(=O)[C@@]1(OC(C)=O)[C@@H](C)C[C@H]2[C@@H]3C[C@H](F)C4=CC(=O)C=C[C@]4(C)[C@@]3(F)[C@@H](O)C[C@@]21C` the value was 0%; for `COc1ccc(NC(=O)c2cc(C)on2)cc1OC`, 8%; for `COc1ccccc1NS(=O)(=O)c1ccc(NC(=O)c2nc3ncccn3n2)cc1`, 0%.
As for `CC(=O)N1CCc2cc(S(=O)(=O)NC(CC(C)C)C(=O)N3CCn4c3nc3ccccc34)ccc21` (stereo unspecified), the inhibition is 0%.
For `Cc1ccc(C)c(S(=O)(=O)n2cnc3ccccc32)c1` the value was 0%; for `CS(=O)(=O)N1CCCC(C(=O)NCc2ccccc2Cl)C1` (stereo unspecified), 0%; for `COc1ccc(NC(=O)CSc2nc3c(c(=O)n2-c2ccc(F)cc2)SCC3)c(OC)c1`, 0%.
`CC(C)CN(CC(C)C)c1nc(N)c(C#N)c(CC#N)c1C#N`: the inhibition was 0%.
For `Cn1c(SCC(=O)c2cc3ccccc3o2)nnc1-c1ccccc1` the value was 1%; for `O=C(CSc1nnc(-c2ccccc2)o1)NC1CCCCC1`, 0%; for `O=c1c2cc(Cl)ccc2[nH]c(=S)n1Cc1ccco1`, 8%.
For `O=C(O)c1ccc(NC(=O)c2cccs2)cc1` the value was 0%.
